Laboratory results reported in PubChem BioAssay (NCI).
Where “and” joins values, the source holds several entries; their conditions need not be identical. Identical values can stand only once. Compounds without any hit were thinned out: in the full panel of roughly 83,000, 20% have a hit.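 Method: cells in 96-well plates; compound added at one concentration; 48 h incubation; percent growth measured; values under 10 scored active.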 Calls of active or inactive are those of the source.

Tested on: MDA-MB-468 breast
Experiment: NCI-60 one-dose screen, 48 h (100 = growth as untreated, 0 = no growth, -100 = all killed)
Conditions: 10 µM unless noted

Row | Structure (SMILES) | growth
1 | Cn1c2ccccc2c2c3[nH][nH]c(=O)c3c3c4ccccc4[nH]c3c21 | 49.5% (inactive)
2 | CCOC(=O)c1c(NC(=O)c2ccc(C(F)(F)F)cc2)sc2c(CN3CCN(C)CC3)c(O)ccc12 | -80.6% (active)
3 | O=C(N/N=C/c1ccccc1O)c1ccccc1O | 17% (inactive)
4 | O=CNc1ccc2c(c1)Cc1cc([N+](=O)[O-])ccc1-2 | -29.6% (active)
5 | c1ccc(-c2nc(N3CCOCC3)c3c4c(sc3n2)CCCCC4)nc1 | 65.7% (inactive)
6 | O=[N+]([O-])c1cc(Cl)c2[nH]c3c(Cl)cc([N+](=O)[O-])cc3c2c1 | -17.9% (active)
7 | O=C(O)CN1C(=O)c2cccc3cccc(c23)C1=O | 95.7% (inactive)
8 | Cc1cc(Nc2ncc(Cl)c(Nc3ccccc3S(=O)(=O)C(C)C)n2)c(OC(C)C)cc1C1CCNCC1 | -78.1% (active)
9 | Cc1ccc(S(=O)(=O)O)c(C)c1 | 107% (inactive)
10 | CC(C)(C)c1ccc(C(=O)Nc2sc3c(c2C(N)=O)CCC(O)C3)cc1 (stereo not given) | 32.3% (inactive)
11 | COc1ccc(OC)c2c1C(=O)CC2C (stereo not given) | 99.6% (inactive)
12 | O=C(NC1CCC(Br)CC1)C1CCCC(S(=O)(=O)NC2CCCCC2)C1 (stereo not given) | -3.64% [25 µM] (active)
13 | CC1Cc2ccccc2O1 (stereo not given) | 120% (inactive)
14 | COc1ccc(-c2ccc3c(N4CCOC[C@@H]4C)nc(N4CCOC[C@@H]4C)nc3n2)cc1CO | -27.4% (active)
15 | O=C1C(Cl)=C(Nc2cccc3cc4ccccc4nc23)C(=O)c2ccccc21 | 40.9% (inactive)
16 | COC(=O)c1c(-c2ccccc2)csc1NC(=O)c1c(-c2ccccc2)noc1C | 63.6% (inactive)
17 | c1cc[n+](C2c3ccccc3C([n+]3ccccc3)c3ccccc32)cc1 (stereo not given) | -37.4% (active)
18 | CCC/C(=N/NC(N)=O)c1ccco1 | 102% (inactive)
19 | CO/N=C/C=C\C(=O)N/C=C/C[C@H]1/C=C/[C@H](O)/C=C\C=C\c2cccc(O)c2C(=O)O1 | 59.1% (inactive) and 46.3% (inactive)
20 | Fc1ccc(-c2cnc3nonc3n2)c(F)c1 | 73.3% (inactive)

Row | Structure (SMILES) | growth
21 | CCCNS(=O)(=O)c1ccc(Cl)cc1 | 102% (inactive)
22 | COc1cc(/C(C#N)=C/c2ccc3c(c2OC)OCO3)cc2c1OCO2 | 9.19% (active)
23 | O=C1C=Cc2ncccc2C1=O | 64.5% (inactive)
24 | NNC(=O)c1ccc(-n2nc(-c3ccccc3)c3ccccc32)cc1 | 38.3% (inactive)
25 | O=C(N/N=C\c1ccccc1S(=O)(=O)O)N/N=C/c1ccccc1S(=O)(=O)O | 101% (inactive)
26 | COc1ccc(Cn2cc3c(c2-c2ccccc2)CCCc2cnoc2-3)cc1[N+](=O)[O-] | 40.4% (inactive)
27 | O=C(CCl)NCCNc1nccc(Nc2ccc(S(=O)(=O)Nc3ccccn3)cc2)n1 | 21.1% (inactive)
28 | CCOc1ccccc1C(=O)N1CCN(c2cc(Cl)cc(Cl)c2)CC1 | 3.92% (active)
29 | O=C(CN1CCN(c2cc(=O)[nH]c3ccc(F)cc23)CC1)N(c1ccccc1)c1ccccc1 | 98.6% (inactive)
30 | Clc1ccc(OCc2nc(-c3ccccc3)n[nH]2)c(Cl)c1 | 99.1% (inactive)
31 | Oc1cc(O)c(Br)cc1Br | 101% (inactive)
32 | COc1cc2c(c(OC)c1OC)C(=O)CC(c1cccc(C(=O)Nc3cccc(Br)c3)c1)O2 (stereo not given) | 71% (inactive)
33 | Cc1ccc(S(=O)(=O)N(CC[C@@H]2C[C@H]2c2cc3ccccc3o2)S(=O)(=O)c2ccc(C)cc2)cc1 | 80% (inactive)
34 | CC(=O)OC(C)COc1ccc(-c2ccccc2)cc1 (stereo not given) | 98.4% (inactive)
35 | CC(=O)NC1(C(=O)O)CCCC1 | 116% (inactive)
36 | O=C(CSc1nnc(-c2cc3c([nH]c4ccccc43)c(-c3cccc(O)c3)n2)n1-c1ccccc1)c1ccccc1 | 63% (inactive)
37 | Nc1nc(Nc2cc(Cl)cc(Cl)c2)nn1S(=O)(=O)c1ccc2ccccc2c1 | 66.3% (inactive)
38 | COc1cnc2c(c1)C(=O)c1c-2n(CCCNCCO)c(=O)c2ccncc12 | -23.9% (active)
39 | COc1ccc2c(O)c(/C=C3\N=Nc4ccccc43)oc2c1C[C@H]1CCNC[C@H]1F | 75.6% (inactive)
40 | CN(C[C@H]1Cc2c(cccc2N2CCN(Cc3ccccn3)CC2)CN1)[C@H]1CCCc2cccnc21 | 63.4% (inactive)
